According to PubChem BioAssay:
“And” between values parts separate entries of the source, which are not always exact repeats. Equal entries are not always repeated. For some of these results: Results with a measured potency or affinity are listed apart. Some compounds were tested as several samples or in several runs, with calls that do not always agree. The source made the active and inactive calls. Rule as the data show it, unless noted: active = parasite load remaining mostly below about 12% (no sharp cut-off); inactive = mostly above about 10%. Bridge positions count the residues as written; N and C are the ends. Square brackets hold non-standard residues; d marks the D form. Peptide text beside a SMILES is read from it. * marks the point of attachment. ξ: configuration not given here. ξDab(CH2SO3H) = NC(CCNCS(=O)(=O)O)C(=O)O; Heptanoyl(6-Me) = CC(C)CCCCC(=O)*; Dab = NCC[CH](N)C(=O)O

Assays:
[1] = blockers of polyQ-driven CASP3 activation – cell-based (AID 1583); settings: polyglutamine-induced caspase-3 activation, cell assay; stronger effect = higher value;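 tested at 10 µM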
[2] = yeast 75Q aggregation reduction – 75Q-TubU reporter (AID 1593); settings: Yeast 75Q polyglutamine aggregation reporter
[3] = restoration of touch response, mutant HTT neurons – whole organism, C. elegans mechanosensory neurons, N-terminal huntingtin (AID 1599); settings: C. elegans polyQ-huntingtin mechanosensory neurons, stronger effect = higher value
[4] = blockers of cytochrome c efflux from mitochondria – biochemical, purified mitochondria (AID 1603); settings: stronger effect = lower value;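 also: mouse liver mitochondria challenged with calcium chloride; signal normalized to the plate average as 100%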
[5] = polyglutamine aggregate formation blockers (AID 1604); settings: polyglutamine-induced protein aggregation inhibition assay; stronger effect = higher value; tested at 2.5 µM
[6] = glutamate transport activators, MN-1 cells, MN-1 cell line (AID 1612); settings: MN-1 motor neuron cells, stronger effect = higher value;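 also: tested at 1 µM final; 0% = mean of DMSO vehicle wells on each plate; positive means more glutamate uptake than control and negative means less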
[7] = 75Q-TubH aggregate inhibition, S. cerevisiae, yeast (AID 1616); settings: S. cerevisiae 75Q-TubH polyglutamine aggregation suppression; stronger effect = higher value
[8] = P. berghei load reduction in hepatocytes – cell-based, HepG2, luciferase luminescence, HepG2 viability, primary screen (AID 624349);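 also: 100% = mean of DMSO negative control wells on the same plate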; settings: P. berghei liver stage in HepG2, luciferase luminescence, concentration not given here; parasite load remaining: stronger effect = lower value; viability: measured here: HepG2 viability without parasites
[9] = EMT-state selective cytotoxicity in co-culture – imaging, PC-3E GFP, TEM4-18 mCherry, primary screen (AID 1345086;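 active = compounds killing one labelled cell type while sparing the other, by normalised counts and ratio limits, not self-fluorescent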;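 as to all read-outs here: cells exposed to compound for 72 h before imaging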;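 as to red/green cell ratio (normalised): normalised mesenchymal count divided by normalised epithelial count so high means epithelial killing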); settings: PC-3E GFP / TEM4-18 mCherry co-culture, imaging cell counts, at 1 µM; for red/green cell ratio (normalised): actives lie on both sides, counts scaled to control wells, 1 = unselective
[10] = viability loss with induced miR-34 in A549 – imaging, A549 dox-inducible miR-34, nuclei and caspase counts, primary screen (AID 1347080;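 active = compounds whose cell count with miR-34 switched on is under 0.7 times the count with it off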); settings: A549 miR-34 inducible, Hoechst nuclei count, 48 h
[11] = GFP-Q80 aggregate reduction, neuronal-like cells, cell-based, NGF-treated PC12, GFPQ80 (AID 1614); settings: PC12 NGF-treated GFP-polyQ80 inclusion reduction;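 also: lower means fewer inclusions and 0 means no inclusions at all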
[12] = galactose survival enhancers in mitochondrial complex I cybrids – cell-based, galactose medium, ATP luminescence, primary screen (AID 1645843;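 active = z-score of at least 1.8 in each of two replicates, scored against plate mean and spread of sample wells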;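 also: positive z means more ATP and so rescue of galactose-driven cybrid death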); settings: complex I mutant cybrid cells, 72 h, stronger effect = higher value
[13] = measured here: epithelial PC-3E GFP cell survival
[14] = measured here: mesenchymal TEM4-18 mCherry cell survival
[15] = stronger effect = lower value, cell number ratio, induced over uninduced
[16] = measured here: relative caspase fold change +Dox/-Dox
[17] = measured here: total cells with miR-34 induction, stronger effect = lower value
[18] = measured here: total cells without miR-34 induction

SMILES	inhibition [1]	score [2]	rescue above control [3]	cytochrome c release ratio [4]	inhibition of aggregation [5]	glutamate uptake change [6]	aggregation suppression score [7]	parasite load remaining [8]	viability [8]	red/green cell ratio (normalised) [9]	normalised cell number [9, 13]	normalised cell number [9, 14]	fold change [10, 15]	fold change [10, 16]	cell count [10, 17]	cell count [10, 18]	inclusion score [11]	z-score [12]
CCCCCCCCCCCCC[N+](C)(C)Cc1ccccc1	73.1%	-0.05	0	5.81	25%	18.1%	-0.017	85.2% (inactive) and -0.62% (inactive)	75.6% and 58.8%	0.62 (inactive)	0.83	0.51	0.898 (inactive)	1.61	74.5	83	–	–
CC(=O)OCC(=O)[C@@]1(O)CCC2C3CCC4=CC(=O)CC[C@]4(C)C3C(=O)C[C@@]21C (stereo partly drawn)	-3.61%	1.04	-2.34	0.91	69.7%	-1.1%	0.738	120% (inactive) and 65.9% (inactive)	67.1% and 90.7%	1.08 (inactive)	1.08	1.17	0.911 (inactive)	0.583	11400	12500	2	–
CC(=O)O[C@]1(C(C)=O)CCC2C3C=C(Cl)C4=CC(=O)[C@@H]5C[C@@H]5[C@]4(C)C3CC[C@@]21C (stereo partly drawn)	22.9%	0.66	-6.61	1.14	61%	14.6%	0.413	90.2% (inactive) and 39.4% (inactive)	70.9% and 86.5%	0.81 (inactive)	1.12	0.91	0.907 (inactive)	1.85	11200	12400	1	–
Nc1ccn(C2O[C@H](CO)[C@@H](O)[C@@H]2O)c(=O)n1 (stereo partly drawn)	26%	1.28	1.26	1.03	77.5%	-13.5%	1.27	129% (inactive) and 95.7% (inactive)	74% and 95.8%	1.61 (inactive)	0.27	0.43	0.952 (inactive)	1.13	1930	2030	–	–
CC(=O)OCC(=O)[C@@]12OC3(CCCC3)O[C@@H]1CC1C3CCC4=CC(=O)C=C[C@]4(C)[C@@]3(F)[C@@H](O)C[C@@]12C (stereo partly drawn)	11.1%	0.65	-4.49	0.91	31.4%	27.2%	0.855	189% (inactive) and 59% (inactive)	84% and 96.4%	1.04 (inactive)	1.4	1.46	0.917 (inactive)	2.86	7510	8190	2	–
C[C@]12CCC3c4ccc(O)cc4CCC3C1CC[C@@H]2O (stereo partly drawn)	29.2%	0.39	6.83	1.24	47.9%	35.2%	0.216	84% (inactive) and 56.6% (inactive)	74.3% and 92.5%	1.16 (inactive)	1.32	1.53	0.991 (inactive)	1.49	11000	11100	2	–
C#C[C@]1(O)CCC2C3CCc4cc(OC)ccc4C3CC[C@@]21C (stereo partly drawn)	–	–	–	–	–	–	–	13.7% (inactive)	131%	1.01 (inactive)	1.1	1.11	0.913 (inactive) and 0.85 (inactive)	1.29 and 1.24	8740 and 9660	9570 and 11400	–	-1.44 (inactive)
CCC(C)C1NC(=O)C(CCNCS(=O)(=O)O)NC(=O)C(NC(=O)C(CCNCS(=O)(=O)O)NC(=O)C(NC(=O)C(CCNCS(=O)(=O)O)NC(=O)CCCCC(C)C)C(C)O)CCNC(=O)C(C(C)O)NC(=O)C(CCNCS(=O)(=O)O)NC(=O)C(CCNCS(=O)(=O)O)NC(=O)C(C(C)CC)NC1=O (stereo not drawn) ({Heptanoyl(6-Me)}-[ξDab(CH2SO3H)]T[ξDab(CH2SO3H)][Dab][ξDab(CH2SO3H)]II[ξDab(CH2SO3H)][ξDab(CH2SO3H)]T; lactam 4-C; configuration not given here)	16.7%	0.3	0	1.4	59.3%	-9.16%	0.253	124% (inactive) and 57.4% (inactive)	68.9% and 92.3%	1.41 (inactive)	1.02	1.44	0.942 (inactive)	0.679	11200	11900	–	–
CCC(=O)O[C@]1(C(=O)CCl)[C@@H](C)CC2C3CCC4=CC(=O)C=C[C@]4(C)[C@@]3(F)[C@@H](O)C[C@@]21C (stereo partly drawn)	-7.85%	0.96	0.61	1.1	51%	19.7%	1.08	202% (inactive) and 73.8% (inactive)	86% and 95.6%	1.11 (inactive)	1.12	1.25	0.913 (inactive)	3.26	7630	8360	2	–
CN[C@@H]1C(O)[C@@H](O[C@@H]2[C@@H](O)[C@H](O[C@H]3OC(CN)=CC[C@H]3N)[C@@H](N)C[C@H]2N)OC[C@]1(C)O (stereo partly drawn)	11.9%	1.54	-2.25	1.22	66.2%	-12%	1.05	96.3% (inactive) and 41.6% (inactive)	74.6% and 94.8%	1.18 (inactive)	1.02	1.2	0.967 (inactive)	4.46	11400	11800	2	–
C=C[C@H]1CN2CC[C@H]1C[C@@H]2[C@H](O)c1ccnc2ccc(OC)cc12	-2.2%	1.5	-7.29	0.97	9.09%	13.1%	1.58	68.2% (inactive) and 15.1% (active)	72.3% and 81.3%	1.16 (inactive)	1.05	1.21	0.948 (inactive)	2.86	10900	11500	–	–
CCOC(=O)OC(C)OC(=O)C1N2C(=O)C(NC(=O)[C@H](N)c3ccccc3)C2SC1(C)C (stereo partly drawn)	5.61%	1.5	-4.3	0.96	70.4%	-13.3%	1.07	43.5% (inactive)	104%	1.19 (inactive)	1.07	1.27	0.906 (inactive)	2.54	11600	12800	2	–
